# Reference: ChEMBL document CHEMBL4808148, “HDAC6 screening dataset using tau-based substrate in an enzymatic assay yields selective inhibitors and activators” (2021)
# Out of some 5,600 compounds screened, about 390 (7%) showed an effect of 50% or more. The sample as a whole holds a higher share of strong results than the screen did.
# Molecular target: T1, Protein deacetylase HDAC6 (Homo sapiens) (UniProt Q9UBN7)
# T1 sequence (whole entry): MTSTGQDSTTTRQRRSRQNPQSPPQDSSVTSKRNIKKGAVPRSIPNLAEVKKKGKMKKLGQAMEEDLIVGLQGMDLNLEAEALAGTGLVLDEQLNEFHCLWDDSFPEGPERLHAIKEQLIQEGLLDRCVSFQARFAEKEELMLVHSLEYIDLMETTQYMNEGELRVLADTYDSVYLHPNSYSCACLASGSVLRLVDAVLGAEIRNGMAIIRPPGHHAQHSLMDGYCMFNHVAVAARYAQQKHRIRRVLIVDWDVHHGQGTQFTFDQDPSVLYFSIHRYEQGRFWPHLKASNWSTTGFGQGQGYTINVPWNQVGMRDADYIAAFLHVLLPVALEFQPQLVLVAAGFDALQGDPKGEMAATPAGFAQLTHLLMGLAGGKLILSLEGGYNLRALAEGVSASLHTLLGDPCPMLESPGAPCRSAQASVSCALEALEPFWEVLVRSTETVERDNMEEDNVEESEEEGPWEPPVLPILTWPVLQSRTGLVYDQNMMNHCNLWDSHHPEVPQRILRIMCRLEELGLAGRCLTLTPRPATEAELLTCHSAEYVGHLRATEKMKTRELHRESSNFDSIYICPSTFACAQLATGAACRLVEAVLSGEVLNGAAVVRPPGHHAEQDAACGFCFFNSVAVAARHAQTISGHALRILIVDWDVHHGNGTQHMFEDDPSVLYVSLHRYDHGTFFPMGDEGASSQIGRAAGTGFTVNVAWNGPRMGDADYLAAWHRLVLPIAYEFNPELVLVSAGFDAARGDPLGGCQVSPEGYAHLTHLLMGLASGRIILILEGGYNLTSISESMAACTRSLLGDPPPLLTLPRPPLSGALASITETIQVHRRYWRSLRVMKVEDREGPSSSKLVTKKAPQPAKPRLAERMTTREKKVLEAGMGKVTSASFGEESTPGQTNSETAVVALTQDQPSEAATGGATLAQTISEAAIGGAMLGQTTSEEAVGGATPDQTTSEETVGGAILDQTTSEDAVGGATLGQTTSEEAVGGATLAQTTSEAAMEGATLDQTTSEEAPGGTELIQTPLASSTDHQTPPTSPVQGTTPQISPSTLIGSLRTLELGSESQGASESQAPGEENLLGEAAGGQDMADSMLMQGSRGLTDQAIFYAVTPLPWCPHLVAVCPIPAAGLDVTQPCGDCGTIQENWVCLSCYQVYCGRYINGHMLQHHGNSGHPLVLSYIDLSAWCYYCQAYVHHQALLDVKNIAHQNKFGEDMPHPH
# Conditions: at 10 µM
row,Compound,inhibition
1,COc1ccc2c(C)nc(Nc3nc(C)c(C)c(O)n3)nc2c1,20.5%
2,Nc1cc2c3ccccc3ccc2c2ccccc12,96%
3,C/C(O)=C(\C#N)C(=O)Nc1ccc(C(F)(F)F)cc1,58%
4,O=S(=O)(O)c1cc(O)ccc1O,-4.71%
5,CN(C)C(=O)N[C@H]1CC[C@H](CCN2CCN(c3cccc(Cl)c3Cl)CC2)CC1,18.9%
6,CC/C=C(\C(=O)N[C@@H]1C(=O)N2C(C(=O)OCOC(=O)C(C)(C)C)=C(COC(N)=O)CS[C@H]12)c1csc(N)n1,4.66%
7,COc1ccc(/C=C\c2cc(OC)c(OC)c(OC)c2)cc1O,14.7%
8,COC(=O)C1=C(C)NC(C)=C(C(=O)OCCSc2ccccc2)C1C (centres undefined),-9.24%
9,O=C(NO)c1ccc(O)c(O)c1,87.6%
10,CCOC(=O)c1ccc(C#Cc2ccc3c(c2)C(C)(C)CCS3)nc1,22.8%
11,O=C(O)CN(CCN(CC(=O)O)CC(=O)O)CC(=O)O,-8.06%
12,O=C(Nc1cnn2ccc(N3CCC[C@@H]3c3cc(F)ccc3F)nc12)N1CC[C@H](O)C1,28.9%
13,CC(CN(C)C)CN1c2ccccc2Sc2ccccc21 (centres undefined),30.9%
14,Cc1nc2n(c(=O)c1CCN1CCC(c3noc4cc(F)ccc34)CC1)CCCC2O (centres undefined),-9.07%
15,c1ccc(Oc2nc3ncnc-3c(NC3CCCCC3)[nH]2)cc1,-6.25%
16,O=C1Cc2c([nH]c3ccc(Br)cc23)-c2ncccc2N1,84.9%
17,C=CC(=O)c1ccc2ccccc2c1,20.7%
18,COC(=O)Nc1nc2cc(SC(C)C)ccc2[nH]1,79.4%
19,CN(C)CCN1C(=O)c2cccc3cc(N)cc(c23)C1=O,24.8%
20,CSc1ccc2c(c1)N(CCC1CCCCN1C)c1ccccc1S2 (centres undefined),21.9%
21,COc1cc2c(cc1NS(=O)(=O)c1ccc(Br)cc1C)n(C)c(=O)n2C,19.4%
22,CC[C@@H]1CN2C(=O)N(C)c3nc(-c4ccccc4)[nH]c3C2=N1,-3.85%
23,COc1ccc(C(=O)Nc2sc3c(c2C(N)=O)CCCC3)cc1OC,31.6%
24,COc1ccccc1OCC(O)CO (centres undefined),-8.39%
25,N[C@H](C(=O)O)c1ccc(O)cc1,4.75%
26,CC(C)Oc1ccc2c(=O)c(-c3ccccc3)coc2c1,95.2%
27,Cc1cnc(Nc2ccc(OCCN3CCCC3)cc2)nc1Nc1cccc(S(=O)(=O)NC(C)(C)C)c1,25%
28,Cc1ccc2nc(NCCN)c3ncc(C)n3c2c1,4.14%
29,COc1ccc2[nH]c([S+]([O-])Cc3ncc(C)c(OC)c3C)nc2c1 (centres undefined),16.1%
